From PubChem BioAssay
Rows were chosen to be rich in hits. Some 4.6% of all compounds tested hit in one or more screens of this group.
ADAM17 inh: ADAM17 inhibitors, primary screen, biochemical, QFRET; AID 720648, 2013; 370,000 compounds, 0.83% hits; recombinant ADAM17, EDANS/DABCYL FRET peptide cleavage; Disintegrin and metalloproteinase domain-containing protein 17 (Homo sapiens), P78536; inhibition, % at 6.95 µM;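 active = inhibition above the mean of compounds lying between control limits plus 3 SD, set per campaign, cut at about 8.5% in these data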;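 also: 0% = DMSO-only wells as the low control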
GRIN3A LBD mod: binders of NR3A ligand-binding domain, primary screen, biophysical, differential scanning fluorimetry, uHTS | NR3A LBD differential scanning fluorimetry, Tm shift; 0% = protein alone, 100% = glycine-bound protein | 340,000 compounds, 2.5% hits | Tm shift relative to glycine control, % at 25 µM;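 active = melting temperature shift of at least 10% of the positive control shift, at one fixed dose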
FAS-TE inh: FAS thioesterase domain inhibitors, primary screen, biochemical, fluorescence intensity, uHTS | AID 602261, 2012 | recombinant FAS-TE, OMFH fluorogenic substrate, fluorescence endpoint | Fatty acid synthase (Homo sapiens), P49327 | 360,000 compounds, 0.67% hits | inhibition, % at 15 µM;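 active = compounds whose normalised, plate-corrected inhibition of enzyme fluorescence in the single-dose primary screen is 50% or more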;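 also: 0% = DMSO with enzyme and 100% = substrate without enzyme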
KLK7 zymogen act: proKLK7 zymogen activators, primary screen, biochemical, fluorescence intensity. Kallikrein-7 (Homo sapiens), P49862. purified proKLK7, EDANS-DABCYL substrate fluorescence; 100% is mature enzyme control, 0% vehicle. activation, % at 7 µM. 370,000 compounds, 0.9% hits. AID 652039, 2013;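 active = activation above the mean of all tested compounds plus 3 SD, computed per campaign excluding outliers beyond control limits, cut at about 13% in these data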
ADAM10 inh: human ADAM10 inhibitors, primary screen, biochemical, QFRET, HTS; inhibition, % at 7 µM; 370,000 compounds, 0.62% hits; Disintegrin and metalloproteinase domain-containing protein 10 (Homo sapiens), O14672; recombinant ADAM10, EDANS/DABCYL FRET peptide cleavage, 3 h;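 active = inhibition above a per-campaign cutoff equal to the mean of compounds falling between control-based bounds plus 3 SD, cut at about 20% in these data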;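 also: 0% = DMSO wells while the 100% control is not disclosed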
Target sequence (O14672 214-748 limits assumed): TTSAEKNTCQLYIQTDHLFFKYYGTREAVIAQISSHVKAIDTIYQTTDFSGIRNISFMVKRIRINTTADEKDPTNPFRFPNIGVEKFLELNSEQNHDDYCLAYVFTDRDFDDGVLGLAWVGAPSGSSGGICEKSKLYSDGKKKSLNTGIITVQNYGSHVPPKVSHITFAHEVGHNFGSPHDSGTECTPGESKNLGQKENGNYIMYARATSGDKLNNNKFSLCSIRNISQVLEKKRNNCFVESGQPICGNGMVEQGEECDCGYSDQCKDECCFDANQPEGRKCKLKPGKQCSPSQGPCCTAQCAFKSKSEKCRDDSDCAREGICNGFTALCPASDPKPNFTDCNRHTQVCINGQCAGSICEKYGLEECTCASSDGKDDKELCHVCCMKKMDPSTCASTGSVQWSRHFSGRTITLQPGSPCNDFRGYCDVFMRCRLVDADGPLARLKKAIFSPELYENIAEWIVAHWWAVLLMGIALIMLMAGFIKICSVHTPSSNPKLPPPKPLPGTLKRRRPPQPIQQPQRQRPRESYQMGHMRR
ADAM10 confirm: human ADAM10 inhibitors, confirmation, biochemical, QFRET, triplicate; shares compounds with ADAM10 inh; ADAM10 QFRET peptide cleavage, EDANS fluorescence; inhibition, % at 6.95 µM; 2,100 compounds, 1% hits; AID 743208, 2013;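 active = inhibition above about 20% chosen separately for each screening run, limit read from the data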;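 also: 0% = DMSO wells and 100% = marimastat wells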
ADAM17 ctr: ADAM17 inhibitors, counter-screen for ADAM10 exosite inhibitor project, biochemical, QFRET, high throughput; shares compounds with ADAM10 inh; ADAM17 QFRET peptide cleavage, EDANS fluorescence; inhibition, % at 6.95 µM; 2,100 compounds, 0.5% hits; AID 743214, 2013;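 active = mean triplicate inhibition above the solvent-only control wells' mean plus 3 SD, cut at about 12% in these data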;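 also: 0% = DMSO wells and 100% = marimastat wells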
* hit, by the source's call; i = inactive; x = no result shown.

SMILES	ADAM17 inh	GRIN3A LBD mod	FAS-TE inh	KLK7 zymogen act	ADAM10 inh	ADAM10 confirm	ADAM17 ctr
O=C(Nc1ccccc1)c1nc[nH]c1C(=O)NCc1ccccc1	7.8	-18.1	11.7	1.1	24.1*	2.2	0.8
COc1ccccc1NCC(O)COc1ccc(C(C)(C)C)cc1 (stereo not given)	5.4	-7.5	29.0	0.6	21.2*	1.5	0.9
O=C1c2cccc(OCc3ccc(F)cc3)c2CCN1Cc1ccccc1	4.9	-0.2	22.6	0.2	19.9*	4.3	1.8
Nc1ccc(S(=O)(=O)Nc2nccs2)cc1N=Nc1ccccc1[N+](=O)[O-]	-2.3	-0.8	4.9	-0.7	22.3*	3.2	0.4
COc1ccc(CNC(=O)c2cc(-c3cc(C)ccc3O)n[nH]2)cc1	-0.3	-7.2	-0.1	-0.1	6.4	x	x
O=C1c2[nH]nc(-c3ccccc3O)c2C(c2cccc(Cl)c2)N1Cc1ccco1 (stereo not given)	6.7	-1.4	-79.0	-0.2	28.8*	3.9	1.0
COc1ccc(C#Cc2ccc3c(=O)c4ccccc4n(C)c3c2)cc1	x	5.6	x	x	x	x	x
CCCC(=O)N1CCC[C@]2(CC[C@@H](CCC(=O)OCC)O2)C1	0.3	x	x	-0.3	3.1	x	x
Cn1c(N=Nc2ccccc2)nc2ccccc21	7.7	-1.8	-11.0	-0.1	21.6*	1.6	-0.5
Cc1cc(-c2n[nH]c(=S)n2N=Cc2cccc(OCc3ccccc3)c2)n[nH]1	0.5	x	x	-0.7	0.7	x	x
O=C(CCc1ccccc1)N[C@H]1[C@@H](OC(=O)c2cnccn2)CCC[C@@]12C(=O)N(Cc1ccccc1)c1ccccc12	5.8	x	x	0.9	5.0	x	x
O=C(NCc1cccs1)c1ccc([N+](=O)[O-])cc1	5.8	4.6	3.0	-0.4	23.7*	-1.0	0.0
CCCCCCCCN1C(=O)[C@@H](CC(=O)NCC23CC4CC(CC(C4)C2)C3)C[C@@]2(C(=O)OC)C1=C[C@H](C(C)(C)C)O[C@@H]2C	-3.3	x	x	0.2	-10.9	x	x
COc1ccc(S(=O)(=O)N2CCN(C(=O)c3ccc([N+](=O)[O-])o3)CC2)cc1	5.2	1.3	4.5	-0.8	21.0*	0.7	0.7
Nc1ccccc1N1C(=O)c2cccc3cccc(c23)C1=O	-6.4	1.5	-7.0	1.6	-19.4	x	x
CCn1nc(C(=O)OC(C(=O)c2c[nH]c3ccccc23)c2ccccc2)c2ccccc2c1=O (stereo not given)	6.8	19.6*	21.3	-1.7	24.1*	11.1	4.7
CCOc1cc(/C=C2/C(=O)ON=C2C)ccc1O	-1.3	2.8	-5.6	0.5	1.0	x	x
O=C(Nc1nc2ncccn2c1-c1ccc(F)cc1)C1CC1	-173.3	x	x	9.2	i	x	x
CC(=O)Nc1ccc(S(=O)(=O)NCCSCc2ccc(Cl)cc2Cl)cc1	8.2	2.0	22.1	-0.4	21.6*	5.1	1.3
